Bioassay records from PubChem.
An excerpt weighted towards active compounds, which were near 6.5% of everything screened.
IL1B secr inh – inhibitors of inflammasome signaling (IL-1 beta secretion) | THP-1 LPS/ATP IL-1B secretion, AlphaLISA, 16 h; active compounds read low | activity change, % at 57.5 µM | actives 4.7% (n = 360,000) | AID 743279; in the data active = activity change below about -50%; inconclusive = mostly about -30% to -49%; note: % is set by controls: 0 for no effect and ±100 for the full control effect
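THP-1 cells pretreated 1 hr with compounds (up to 57.5 uM final), then stimulated with LPS (250 ng/mL final) plus ATP (1.25 mM final); secreted IL-1B measured by AlphaLISA after 16 hr, decreased signal indicating inhibition.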
TGFb inhibitor – TGF-b pathway inhibition; HepG2 CAGA-GFP TGF-b/SMAD3 reporter, GFP fluorescence, 18 h; TGF-beta stimulated, 500 pg/mL final; actives 1.2% (n = 410,000); Potency, µM (top dose mostly 46.1 µM), without a hit: top-dose activity, negative = inhibition, most hits filed as inhibitors; note: potency is the fitted concentration of half-maximal effect; % is set by controls: 0 for no effect and ±100 for the full control effect; nearly all actives have a fitted effect of over 65% in size
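Inhibition was scored as loss of TGF-beta-induced (500 pg/mL final, 18 hours, 37 degrees C) GFP in HEPG2 cells carrying a CAGA-GFP reporter, in DMEM with 1% FBS. Well GFP was summed per cell; Activity was normalised to unstimulated and stimulated DMSO wells, then concentration-response fitting.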
Giardia killer – kills Giardia lamblia; Giardia lamblia trophozoite viability; activity change, % at 7.66 µM, hits read low; actives 0.15% (n = 340,000); AID 540267; in the data active = activity change below about -80%; inconclusive = between about -30% and that limit;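 note: parasites exposed to compound for two days anaerobically before the ATP read; % is set by controls: 0 for no effect and ±100 for the full control effect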
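Giardia trophozoites, 100 cells per well, were exposed to compounds for 48 hrs at 37 deg C under anaerobic conditions; viability was then read as ATP content by bioluminescence after 15-30 min at room temperature.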
HT1080-NT tox – kills 2HG-producing HT-1080-NT fibrosarcoma cells; Potency, µM (highest dose often 46.1 µM), without a hit: at the highest dose activity, negative = less viability, hits mostly cytotoxic; HT-1080-NT fibrosarcoma viability, CellTiter-Glo ATP luminescence, 48 h; actives 1.6% (n = 360,000);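 note: NT is the 2HG producing partner of a matched IDH1 knockdown line; potency is the fitted concentration of half-maximal effect; 0% = DMSO-treated cells and -100% = media-only wells without cells; nearly all actives have a fitted effect of over 55% in size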
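750 cells/well, RPMI + 5% FBS; 2 h settle, compound pin-transfer, 48 h at 37 degrees C. CellTiter-Glo 10 min RT, luminescence. Normalized to DMSO and media-only wells.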
HT1080 IDH1KD tx – toxicity to HT-1080 IDH1 knockdown cells (counter line); actives 2% (n = 360,000); Potency, µM (titrated, usually from 46.1 µM), without a hit: at the top dose activity, negative = toxicity, most hits filed as cytotoxic; HT-1080 IDH1 knockdown viability, ATP luminescence, 48 h; AID 686971;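 note: potency is the fitted concentration of half-maximal effect; 0% = DMSO wells and -100% = cell-free medium wells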
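% activity derives from luminescence (CellTiter-Glo), normalised to DMSO and no-cell wells. HT-1080-IDH1KD cells, 750/well, had 48 h compound exposure at 37 °C.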
HepG2 viability – kills HepG2 cells in TGF-b inhibitor counter-screen. Potency, µM (doses to about 46.1 µM), for the others: at the top dose activity change, negative = cytotoxicity, usual class: cytotoxic. HepG2 CAGA-GFP viability, ATP luminescence, 18 h. actives 0.76% (n = 410,000); note: potency is the fitted concentration of half-maximal effect
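CellTiter-Glo luminescence gave cytotoxicity after 18 hours at 37 degrees C. The cells were HepG2 CAGA-GFP in 1% FBS DMEM, stimulated with 500 pg/mL TGF-beta after compound addition. %Activity was normalised to no-cell wells (complete cell-killing) and DMSO (no toxicity), and curves were fitted and classified.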
An asterisk follows results filed as active; ? = inconclusive; · = not tested or not shown; [ ] = remark or other dose. Unless noted, calls come from the whole dose curve; as a rule, active = well fitted curve in the direction sought with a large enough effect; inconclusive = small, poorly fitted or top-dose-only effect, or another doubt; inactive = no such curve, though single readings can be large; an effect the other way counts as inactive or inconclusive.

SMILES	IL1B secr inh	TGFb inhibitor	Giardia killer	HT1080-NT tox	HT1080 IDH1KD tx	HepG2 viability
CC(C)CC(C(=O)NC1CCCC1)N(Cc1ccc2c(c1)OCO2)C(=O)c1snc(C(N)=O)c1N (stereo not given)	15.6	-18.5%	5.0	-0.6%	1.0%	8.5%
COc1ccc(CN(Cc2cc3ccc(C)cc3[nH]c2=O)Cc2nnnn2C2CCCC2)cc1	-57.9*	-14.2%	2.2	0.7%	-25.1%	-4.5%
Cc1onc(-c2c(F)cccc2Cl)c1-c1nnc(-c2ccc(C(F)(F)F)cc2)o1	·	?	-9.0	-22.1%	25.9µM*	-35.4%
COc1cc(NC(=O)Nc2ccccc2OC)c(OC)cc1NC(=O)CN1CCCCC1	-4.3	4.7%	5.0	-13.7%	-15.3%	3.9%
COc1ccc(C)cc1-n1nnnc1SCc1nc(N)nc(N(C)C)n1	-12.2	11.2µM*	·	?	?	-36.5%
CC(C(=O)Nc1cccnc1)N1C(=O)C2C3C=CC(C3)C2C1=O (stereo not given)	8.9	-11.6%	13.1	13.0%	8.9%	-0.6%
O=C(Cn1cnc([N+](=O)[O-])n1)NCc1ccccc1	-3.3	4.5%	-3.0	20.0%	21.6%	6.3%
O=C(Nc1cccc2c1CCCC2)c1ccc(Cl)c([N+](=O)[O-])c1	-72.9*	0.4%	5.9	-12.8%	-5.8%	-9.3%
CCOc1ccc(S(=O)(=O)c2ccc(C)cc2)c2c1no[n+]2[O-]	-0.8	2.2%	·	-3.6%	-10.3%	-2.4%
CCOC(=O)C(=Cc1ccc(-n2cncn2)cc1)C(=O)OCC	-99.5*	?	-12.0	16.4µM*	5.17µM*	-93.2%
N#Cc1nc(N2CCCCC2)nc(N2CCOCC2)n1	-55.3*	-15.1%	-10.4	-15.5%	-17.8%	6.4%
COc1ccc(O)c(/C=N/Nc2nc3ccccc3[nH]2)c1	18.4	-3.1%	-20.0	11.2%	27.6%	-2.4%
CCN(CC)CCCNC(=S)N1CCN(c2nc(-c3ccccc3)cs2)CC1	-50.1*	?	-19.4	16.4µM*	23.1µM*	-74.2%
CC(C)CN(C(=O)COC(=O)Cc1ccc(Cl)cc1)c1c(N)n(Cc2ccccc2)c(=O)[nH]c1=O	1.1	?	-6.3	25.9µM*	23.1µM*	-102.6%
CC1(Cc2ccc(OC(F)(F)F)cc2)C(=O)Nc2ccc(S(=O)(=O)NC3CCCCC3)cc21 (stereo not given)	-71.6*	?	·	13µM*	11.6µM*	11.2µM*
Cc1ccccc1C(=O)NC(C(=O)Nc1nc2c(s1)CCCC2)C(C)C (stereo not given)	-11.8	-24.7%	-3.4	-5.4%	-1.5%	-21.3%
CC(C)(C)c1ccc(-c2nnc(NC(=O)c3ccccc3)s2)cc1	-11.7	-4.9%	0.1	-4.7%	?	-39.4%
CC(O)CN(C)CC/C=C1/c2ccccc2CSc2ccccc21 (stereo not given)	-18.6	-3.3%	-0.9	-8.2%	0.7%	-18.8%
c1ccc2c(c1)CSc1ccccc1N2	-65.4*	-10.0%	0.4	-22.2%	-18.0%	-13.3%
CCCCN1C(=O)C(CC(=O)NC2CCCCC2)CC(C(=O)N(C)C)=C1C (stereo not given)	11.8	-4.6%	·	1.0%	11.0%	1.4%
N#Cc1c(NC(=O)c2cccnc2)sc2c1CCC2	9.7	-17.2%	-27.8	16.4µM*	9.2µM*	2.9%
O=C(Nc1ccc2c(c1)Cc1cc([N+](=O)[O-])ccc1-2)C(F)(F)F	-7.9	-1.4%	-5.4	-1.2%	-6.5%	-4.8%
CCCn1nc(NC(=O)c2ccccn2)c2cc3cc(C)ccc3nc21	-62.7*	0.0%	-20.0	11.9%	2.7%	-20.4%
O=C(CSc1nc2c([nH]c3ccccc32)c(=O)n1-c1ccc(F)cc1)Nc1ccc2c(c1)OCCO2	·	0.0%	·	·	·	-2.8%
O=C1Nc2cc(C(=O)NCCN3CCCCCC3)ccc2S/C1=C/c1ccccc1F	-101.7*	10µM*	·	?	?	8.91µM*
SMILES	IL1B secr inh	TGFb inhibitor	Giardia killer	HT1080-NT tox	HT1080 IDH1KD tx	HepG2 viability
O=C(CN1C(=O)NC2(CCCCCC2)C1=O)Nc1ccc2c(c1)CCC2	8.7	-10.0%	4.9	-12.4%	-17.0%	-18.6%
Nc1cc(N2CCCC2)ccc1[N+](=O)[O-]	-12.1	-2.7%	4.0	-6.8%	-3.0%	-21.6%
Nc1ccccc1N=Cc1ccc(-c2cccc(Cl)c2)o1	-82.3*	?	-14.0	-21.3%	?	-34.7%
CCO[C@@H]1OC(C(=O)NCc2nc3ccccc3[nH]2)=C[C@H](c2csc3ccccc23)[C@H]1CCCO	-56.4*	?	-0.3	?	?	-16.3%
Cc1ccc(S(=O)(=O)Nc2ccc3nc(-c4cccn4C)[nH]c3c2)cc1	-50.0*	?	4.8	6.8%	0.6%	-32.3%
O=C(Cc1ccc(Cl)cc1)Nc1ncc([N+](=O)[O-])s1	32.6	-31.0%	-90.9*	?	?	-42.0%
COc1ccc(CNC(=O)CCc2c(C)nc3c(c(C)nn3-c3ccccc3)c2C)cc1	·	-5.7%	·	·	·	-9.9%
CSc1ccccc1NC(=O)CCS(=O)(=O)c1nc(-c2ccc3c(c2)OCO3)cc(C(F)(F)F)n1	·	15.8µM*	0.7	·	·	-83.4%
NC(Cc1ccc(Cl)cc1)c1csc(Nc2ccc(C(=O)c3ccccc3)cc2)n1 (stereo not given)	0.0	11.2µM*	·	?	?	10µM*
Cc1ccc(OCC(=O)N(C)CC(=O)Nc2ccc(F)c(F)c2F)cc1	-64.8*	22.4%	41.4	-2.8%	-4.6%	-7.3%
O=C(Nc1ccccc1F)c1cccc(C(=O)Nc2ccccc2F)c1	8.3	12.0%	-0.3	-0.2%	-2.7%	4.2%
CN1CCN(c2ccc(S(=O)(=O)N3CCOCC3)cc2NC(=O)COc2ccc(F)cc2Cl)CC1	-12.7	0.0%	-9.9	1.4%	12.7%	119.5%
CCN(CC)S(=O)(=O)c1ccc(C(=O)NNC(=O)c2cccs2)cc1	4.0	-0.2%	36.6	20.8%	15.1%	8.6%
Nc1nc(N2CCN(c3ccccc3)CC2)n[nH]1	18.0	-0.5%	21.0	13.7%	14.4%	13.3%
CC(C)(C(=O)O)c1ccc([C@H](O)CCCN2CCC(C(O)(c3ccccc3)c3ccccc3)CC2)cc1	20.5	14.7%	8.0	?	7.7%	-1.6%
O=C(c1ccccc1)c1cc(Cl)ccc1N1C(=O)C=CC1=O	-80.5*	?	30.5	18.4µM*	23.1µM*	-88.0%
COc1cccc(/C=N/Nc2nc3ccccc3[nH]2)c1O	-54.8*	3.16µM*	0.9	?	11.6µM*	-76.4%
O=C1OC(c2ccccc2)(c2cc(Br)ccc2O)c2ccccc21 (stereo not given)	-91.5*	20µM*	5.1	16.4µM*	20.6µM*	-182.9%
CCOc1ccc(CCN2C(=O)C(=O)N([C@@H](Cc3ccccc3)CN3CCC[C@H]3CN3C(=O)C(=O)NC[C@@H]3Cc3ccccc3)C[C@@H]2CC(C)C)cc1	-79.5*	·	·	-6.7%	1.4%	·
